The whole screen tested about 2,500 compounds, of which about 360 (14%) were called active.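 Rule for the calls: active = signal-lowering compounds whose fitted half-maximal concentration AC50 is no higher than ten times their top tested concentration; inconclusive = flat curve with 30 to 70% inhibition, or poor fit; inactive = flat within 30%, signal increase, or AC50 above limit.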 Not all results are given here.
experiment: non-specific inhibitors of H2O2 luminol chemiluminescence – biochemical, luminescence, no ALR or DTT, cherry-pick, artefact control for ALR inhibitor project, dose response (AID 540356); details: HRP/H2O2 luminol luminescence counterscreen; series mostly up to 10 µM

| Compound | AC50 |
| --- | --- |
| COc1cc(/C=C/c2ccc(O)cc2)cc(OC)c1 | inactive |
| Cc1c(/C=N\NC(=O)c2ccc(F)cc2)cnn1C | inactive |
| Cc1ccc2c(C)c(C(=O)Nc3ccc(S(=O)(=O)Nc4onc(C)c4C)cc3)oc2c1 | inactive |
| CC(=O)Nc1ccc(-c2csc(NNC(=O)c3ccccc3)n2)cc1 | inactive |
| O=C(C1CCCN(S(=O)(=O)c2cnc[nH]2)C1)N1CCN(c2ccc(Cl)cc2)CC1 (stereo not given) | inactive |
| O=C(NN=C1CCC(=NNC(=O)c2cccnc2)CC1)c1cccnc1 | 8.24 µM (active) |
| Cc1ccc(Nc2c(-c3ccccc3O)nc3ncccn23)cc1 | inactive |
| COc1ccccc1N1CCN(S(=O)(=O)c2cccc(F)c2)CC1 | inactive |
| Cc1nn(-c2ccccc2)c(C)c1-c1cc(C(=O)N/N=C/c2ccc(O)cc2)[nH]n1 | inactive |
| COc1ccc(-c2cn[nH]c2N)c(OC)c1 | 7 µM (active) |
| Cc1ccc(C2C(C#N)=C(N)Oc3cc(N)ccc32)cc1 (stereo not given) | inactive |
| COc1ccc2nc(N3CCCC3)[nH]c2c1 | inactive |
| S=c1nc(-c2cc(Cl)cc(Cl)c2)[nH][nH]1 | inactive |
| Cc1c(Cl)cccc1-n1c(-c2cccnc2)n[nH]c1=S | inactive |
| O=C(Nc1ccccc1N1CCCC1)c1ccccc1F | inactive |
| O=C(NNc1ccc(O)cc1)c1ccc(Br)cc1 | 9.05 µM (active) |
| O=C(Nc1ccc(Cl)c(Cl)c1)Nc1ccccc1C(=O)O | inactive |
| CCCn1c(CCC(=O)O)ccc1-c1cccs1 | inactive |
| COc1cccc(NC(=O)CN2CCN(c3ccc(F)cc3)CC2)c1 | inactive |
| Cc1cc(Oc2ncccc2[N+](=O)[O-])c2cc(Cl)ccc2n1 | inactive |
| c1ccc(-c2nnc(CN3CCN(c4ccccc4)CC3)o2)cc1 | inactive |
| CN=c1scc(-c2ccccc2F)n1/N=C(\C)c1cccnc1 | inactive |
| Nc1ncc(Br)cc1S(=O)(=O)NCCC(=O)N1CCN(c2ccccc2)CC1 | inactive |

| Compound | AC50 |
| --- | --- |
| CC1CCC2C(C1)Nc1c(C(=O)O)cccc1C2(C)C (stereo not given) | inactive |
| Cc1nnc2sc(SCc3cccc(Cl)c3)nn2c1=O | inactive |
| Cc1ccc(C(=O)NCCSc2snnc2C)cc1 | inactive |
| Cc1ccc(Nc2c(-c3ccccc3O)nc3cnccn23)cc1 | inactive |
| Nn1c(Nc2ccccc2)nc2sc3c(c2c1=O)CCCC3 | inactive |
| O=C(CCc1ccccc1)N1CCN(c2ccc(F)cc2)CC1 | inactive |
| CC1(C)Nc2ccccc2N(CC(=O)N2CCCCC2)C1=O | inactive |
| CSCC[C@H](NC(=O)N1CCn2c1nc1ccccc12)C(=O)NC1CCCCC1 | inactive |
| CN(C)c1ccc(NC(=O)Nc2ccc3snnc3c2)cc1 | inactive |
| CN(C)c1ccc(NC(=O)CN2CCc3ccccc3C2)cc1 | inactive |
| COc1ccc(CNc2cc(C)ccc2C)c(OC)c1OC | inactive |
| O=[N+]([O-])c1ccc(CSC2=NCCN2)cc1 | inactive |
| C=CCn1c(C(C)NC(=O)c2cccc(C)c2)n[nH]c1=S (stereo not given) | inactive |
| COc1cc(/C=N/NC(=O)c2ccc(CSc3nncn3C)cc2)cc(OC)c1O | inactive |
| COc1cc(-n2c(-c3ccccc3)n[nH]c2=S)c(OC)cc1Cl | inactive |
| Nc1cccc(/C=C/c2ccncc2)c1 | inactive |
| Cc1cc(C)c(S(=O)(=O)Nc2ccc(O)cc2)c(C)c1 | 9.93 µM (active) |
| Cc1ccc(NC2CCCN(C(=O)c3cc4ncccn4n3)C2)cc1C (stereo not given) | inactive |
| Nc1ccc(-c2nc3ccc([N+](=O)[O-])cc3[nH]2)cc1 | inactive |
| O=C(N/N=C/c1ccncc1)c1cccc(N/N=C/c2ccncc2)c1 | inactive |
| COc1ccc(/C=N/NC(=O)c2ccn[nH]2)cc1CSc1ccccn1 | inactive |
| COc1ccc(CC(=O)N2CCN=C2SCc2cccc([N+](=O)[O-])c2)cc1 | inactive |
| S=c1[nH]nc(-c2ccncc2)n1Cc1ccco1 | inactive |

| Compound | AC50 |
| --- | --- |
| Cc1nc(SCc2ccc(Cl)c(Cl)c2)ncc1C(=O)O | inactive |
| NNC(=O)c1ccc(O)cc1O | inactive |
| CCn1c(-c2ccc(N)cc2)nc2ccccc21 | inactive |
| CC(=O)NC(c1cc(Cl)c2ccccc2c1O)C(C)C (stereo not given) | inactive |
| Oc1ccccc1-c1n[nH]c(=S)n1Cc1ccco1 | inactive |
| CC(=O)Nc1nc(C)c(-c2csc(Nc3ccc(O)cc3)n2)s1 | inactive |
| CCCCCC(=O)N/N=C/c1cc(Br)c(O)c(OC)c1 | inactive |
| O=c1/c(=C/c2ccc(O)cc2)sc2n1CCCN=2 | 9.71 µM (active) |
| CN(C)c1ccc(C(=O)Nc2nc3c(s2)CCCC3)cc1 | inactive |
| Cc1ccc(-c2n[nH]c(=S)n2/N=C/c2c(C)[nH]n(-c3ccccc3)c2=O)cc1 | inactive |
| O=C(NNc1nc2ccccc2s1)c1ccccc1F | 5.35 µM (active) |
| COc1cc2c(ccc3cc(OC)c(OC)c(O)c32)cc1O | inactive |
| O=c1ccsn1Cc1ccccc1 | inactive |
| Oc1[nH]c2ccccc2c1C1=NCCCC1 | inactive |
| Cc1[nH]c2ccccc2c1N=Nc1cccc(C(=O)O)c1 | inactive |
| CCN(CC)c1ccc(NS(=O)(=O)c2ccc(OC)cc2)cc1 | inactive |
| CN(C)c1ccc(NC(=O)CCn2c(=S)oc3ccccc32)cc1 | inactive |
| COc1ccc(OC)c(CNc2ccc3c(c2)nc(C)n3C)c1 | inactive |
| N#CC1=C(N)Oc2n[nH]c(-c3cccs3)c2C1c1ccco1 (stereo not given) | inactive |
| CC(C)c1ccc(NC2CCCN(C(=O)C3=NN(C)C(=O)CC3)C2)cc1 (stereo not given) | inactive |
| Oc1ccc(/C=N/N=C/c2ccc(O)c(O)c2)cc1O | 2.39 µM (active) |
| COc1cccc(/C=N/NC(=O)NC2CCCCC2)c1O | inactive |
| Clc1ccc(-n2nnc(-c3nccs3)n2)cc1Cl | inactive |

| Compound | AC50 |
| --- | --- |
| COc1ccccc1-n1cnc2cc(NCc3ccccc3O)ccc21 | inactive |
| COc1cc(/C=N/N=C2/NC(=O)C(c3ccccc3)S2)ccc1O (stereo not given) | inactive |
| Cc1ccc(C(=O)Nc2cccc([N+](=O)[O-])c2)cc1S(=O)(=O)Nc1ccc(C(=O)O)cc1 | inactive |
| O=C(O)c1ccc(Sc2nnc(-c3cccc(Br)c3)o2)c([N+](=O)[O-])c1 | inactive |
| NNc1nc2ccc(F)cc2s1 | inactive |
| COc1ccc(N2CCC(CNC(=O)Nc3ccc(OC)cc3OC)C2)cc1 (stereo not given) | inactive |
| COc1ccc(NC2c3ccccc3C(=O)N2c2cccnc2)cc1Cl (stereo not given) | inactive |
| COc1cc(/C=N/NC(=O)c2nc3ccccn3c2C)cc(OC)c1O | inactive |
| O=C(c1ccc2c(c1)OCO2)N1CCN(c2ccccc2)CC1 | inactive |
| CN(C)c1ccc(NC(=O)CN2CCN(S(=O)(=O)c3cc(Cl)ccc3Cl)CC2)cc1 | inactive |
| COc1cc(/C=N/n2c(C)n[nH]c2=S)ccc1OCc1ccccc1 | inactive |
| Cc1ccsc1C=Nc1ccc(O)cc1 | inactive |
| Cc1cc(C)nc(Sc2c(C)nn(-c3ccccc3)c2C)n1 | inactive |
| Cc1cccc(N/N=C/c2ccc(O)c(O)c2O)c1 | inactive |
| O=c1cc(-c2ccccc2)[nH]c2[nH]n(-c3ccccc3)c(=O)c12 | inactive |
| CC(C)C1C(C#N)=C(N)Oc2n[nH]c(-c3cccs3)c21 (stereo not given) | inactive |
| CC(NC(=O)C(=O)N1CCCCC1)C(c1cccs1)N1CCN(c2ccc(F)cc2)CC1 (stereo not given) | inactive |
| Cc1cccc(N/N=C/c2ccncc2)c1 | 2.61 µM (active) |
| O=C(CC1CCCC1)N1CCCC(Nc2ccc(F)cc2)C1 (stereo not given) | inactive |
| COc1ccc(-c2nc(=S)[nH][nH]2)cc1 | 2.94 µM (active) |
| Cc1ccc(NNC(=O)c2ccno2)cc1Cl | 0.327 µM (active) |
| Cc1cc(C(=O)NNc2ccc(F)cc2F)no1 | inactive |
| Oc1ccc(/C=N/n2c(COc3ccccc3)n[nH]c2=S)cc1O | inactive |

| Compound | AC50 |
| --- | --- |
| Oc1c(Cl)cc(Cl)cc1CNc1ccc(Br)cn1 | inactive |
| O=C(CN1CCN(c2ccc(O)cc2)CC1)Nc1ccc(S(=O)(=O)N2CCCC2)cc1 | inactive |
| Cc1cccc(C(=O)Nc2ccc(O)cc2)c1 | inactive |
| COc1cc(/C=N/Nc2nc3ccccc3[nH]2)ccc1O | 8.83 µM (active) |
| Cc1cc(C)n2nc(C(=O)N/N=C/c3ccc(O)cc3)nc2n1 | inactive |
| Cc1ccc(Nc2nc(-c3ccc(O)cc3O)cs2)nc1 | inactive |
| N#Cc1ccc(CSc2nnc(NC(=O)c3ccc(=O)[nH]c3)s2)cc1 | inactive |
| Cc1csc(/C(=N/OC(=O)c2ccco2)C(N)=O)n1 | inactive |
| CN(C)Cc1ccccc1Sc1ccc(O)cc1O | inactive |
| CC(=O)Nc1ccc(N2C(=O)CSC2c2ccccc2[N+](=O)[O-])cc1 (stereo not given) | inactive |
| CCN(CC)c1ccc(CNc2ccc3c(c2)ncn3CC)cc1 | inactive |
| CCN(CC)c1ccc(NC(=O)c2nc3nc(C)cc(C(F)F)n3n2)cc1 | 10.3 µM (active) |
| O=c1[nH]c(/C=C\c2ccccc2F)nc(O)c1[N+](=O)[O-] | inactive |
| CCN(CCCNC(=O)CN(C)S(=O)(=O)c1cccc2nsnc12)c1cccc(C)c1 | inactive |
| O=C(NNc1c2ccccc2nc2ccccc12)c1ccccc1O | inactive |
| Cc1ccc(-c2nc(Nc3cccc(C)c3)sc2CC(=O)O)cc1 | inactive |
| CC(=NC1CCCC1)c1c(C)[nH]n(-c2nc3ccccc3s2)c1=O | inactive |
| COc1cccc(N2CCN(CC(=O)NC(C)c3ccccc3)CC2)c1 (stereo not given) | inactive |
| c1ccc2c(-c3csc(-c4ccncc4)n3)c[nH]c2c1 | inactive |
| COc1ccc(-c2n[nH]c(C)c2-c2ccccc2OC)c(O)c1 | inactive |
| O=C(O)c1ccc(CSc2nc3ccccc3o2)cc1 | inactive |
| COC(=O)Cc1ccc(O)c(N)c1 | inactive |
| Nc1[nH]c(N=NC(=O)c2ccc(F)cc2)c2ccccc12 | > 10 µM (inactive) |

Source: PubChem BioAssay AID540356 (Broad Institute, 2011)
